Data on 31 molecules can be found in PubChem BioAssay (NCATS).

Each structure is given as a SMILES string. “And” between values parts separate entries of the source, which are not always exact repeats. Identical values can stand only once. Records with an inconclusive call do not appear. The source made the active and inactive calls. Calls follow the shape of the dose curve; as a rule, active = well fitted curve in the direction sought with a large enough effect; inconclusive = small, poorly fitted or top-dose-only effect, or another doubt; inactive = no such curve, though single readings can be large; an effect the other way counts as inactive or inconclusive.
Potency is read from the fitted curve at half-maximal effect.

The first test is described as follows: qHTS of pediatric cancer cell lines to identify multiple opportunities for drug repurposing: Primary screen for Rh41 cells (AID 1347108). Also: nearly all actives have a fitted effect of over 70% in size.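 As to activity change, negative = cytotoxic: luminescence drop marks cytotoxic hits.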 As to conditions: Rh41 rhabdomyosarcoma viability, CellTiter-Glo luminescence, 48 h; series mostly up to 46 µM; activity change, negative = cytotoxic: at the top concentration. In outline: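 Readout: CellTiter-Glo luminescence, 48 h treatment. Controls DMSO (neutral) and bortezomib 2.3 µM final (positive). Potency and efficacy taken from primary-screen concentration-response curves.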
On the technique in general: qHTS replaces the single test concentration by a dilution series.
Consider `CCc1nc(N)nc(N)c1-c1ccc(Cl)cc1`, for which the “activity change, negative = cytotoxic” value was 12.7% (inactive).
For `Cc1ncc([N+](=O)[O-])n1CC(C)O` (centres undefined), the Potency result is “inactive”.
Turning to `O=c1oc2cc(O)ccc2s1`, the “activity change, negative = cytotoxic” value is 12.6% (inactive).
Still for that read-out and setting: the value for `CCOC(=O)C1=C[C@@H](OC(CC)CC)[C@H](NC(C)=O)[C@@H](N)C1` was 6.63% (inactive).
In the case of `Cc1nccn1CC1CCc2c(c3ccccc3n2C)C1=O` (centres undefined), the Potency entry is “inactive”.
With `N=C(N=C(N)N)N1CCOCC1`, the Potency entry is “inactive”.
As for `CCC(C)(Oc1ccc(C2(c3ccc(OC(C)(CC)C(=O)O)cc3)CCCCC2)cc1)C(=O)O` (centres undefined), the “activity change, negative = cytotoxic” value was 32.2% (inactive).
With `Cc1nc(-c2ccc(OCC(C)C)c(C#N)c2)sc1C(=O)O`, the Potency result is “inactive”.
In the case of `Cn1c(NCCN(CCO)CCCc2ccc([N+](=O)[O-])cc2)cc(=O)n(C)c1=O`, the “activity change, negative = cytotoxic” value is 5.37% (inactive).
For the molecule `C=C(c1ccc(C(=O)O)cc1)c1cc2c(cc1C)C(C)(C)CCC2(C)C`, the Potency result was “inactive”.
The same measure, in the same setting: the result for `Cc1c(OCC(F)(F)F)ccnc1CS(=O)c1nc2ccccc2[nH]1` (centres undefined) reads “inactive”.
For `S=c1nc[nH]c2nc[nH]c12`, the “activity change, negative = cytotoxic” value is -23.3% (inactive).
On the same count and under the same terms, the result for `CN(C)[C@@H](CCOc1cccc2ccccc12)c1ccccc1` reads 21.4% (inactive).
Still for that read-out and setting: the value for `O=C1c2c(O)cc(O)cc2OC(c2ccc(O)c(O)c2)C1O` (centres undefined) was 25.5% (inactive); that for `C[C@H](Cn1cnc2c(N)ncnc21)OCP(=O)(O)O` was 49% (inactive).
With `O=C(NC(Cc1cc(=O)[nH]c2ccccc12)C(=O)O)c1ccc(Cl)cc1` (centres undefined), the Potency result was “inactive”.
For `COC1=C(OC)C(=O)C(CCCCCCCCCCO)=C(C)C1=O`, the “activity change, negative = cytotoxic” value is 12.7% (inactive).
`O=Nc1c(-c2c(O)[nH]c3cc(Br)ccc23)[nH]c2ccccc12`: the Potency was 14.8 µM (active).
`CCOC(=O)C(C)Oc1cccc2c(=O)n(CC(=O)Nc3ccc4c(c3)OCCO4)ccc12` (centres undefined): the “activity change, negative = cytotoxic” value was 10.3% (inactive).
Same read-out and setting: the value for `CC[C@]1(O)C[C@H]2CN(CCc3c([nH]c4ccccc34)[C@@](C(=O)OC)(c3cc4c(cc3OC)N(C=O)[C@H]3[C@@](O)(C(=O)OC)[C@H](OC(C)=O)[C@]5(CC)C=CCN6CC[C@]43[C@@H]65)C2)C1` was -26.3% (inactive); that for `CNC[C@H](O)c1ccc(O)c(O)c1` was -7.45% [at 16.1 µM] (inactive).
The same measure, in the same setting: the value for `O=C(CS(=O)Cc1ccco1)NCC=CCOc1cc(CN2CCCCC2)ccn1` (centres undefined) was 24% (inactive); that for `Cc1cccc(CN2CCN(C(c3ccccc3)c3ccc(Cl)cc3)CC2)c1` (centres undefined) was -1.04% (inactive).
In the case of `O=C(O)CCNC(=O)c1ccc(N=Nc2ccc(O)c(C(=O)O)c2)cc1`, the Potency result was “inactive”.
Consider `COc1cc2c(cc1OC)C1CC(=O)C(CC(C)C)CN1CC2` (centres undefined), for which the “activity change, negative = cytotoxic” value is 27.4% (inactive).
On the same count and under the same terms, the value for `Nc1nc(Cl)nc2c1ncn2[C@H]1C[C@H](O)[C@@H](CO)O1` was -7.43% (inactive); that for `COc1c(O)cc2c(c1O)[C@@H]1O[C@H](CO)[C@@H](O)[C@H](O)[C@H]1OC2=O` was 2.73% (inactive).
On to `c1ccc2[nH]c(-c3cscn3)nc2c1`, for which the Potency result was “inactive”.
For the molecule `O=C(NCCO[N+](=O)[O-])c1cccnc1`, the Potency entry is “inactive”.

The next test is described as follows: qHTS of pediatric cancer cell lines to identify multiple opportunities for drug repurposing: Confirmatory screen for NB1643 cells (AID 1347109). Also: nearly all actives have a fitted effect of over 45% in size.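 As to activity change, negative = cytotoxic: plate controls were DMSO for no effect and bortezomib for full effect.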 Particulars: NB1643 neuroblastoma cell viability; series mostly up to 45.9 µM; activity change, negative = cytotoxic: at the top concentration. In outline: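 Cells (500-1,000/well) in growth media were settled 5 h at 37 degrees C, then given compounds for 48 h. Viability was read as CellTiter-Glo luminescence. Primary runs used MIPE at 11 points (0.78 nM-46 µM) and NPC at 8 points (0.59 nM-46 µM); follow-ups used 11 points.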
Consider `C=C(c1ccc(C(=O)O)cc1)c1cc2c(cc1C)C(C)(C)CCC2(C)C`, for which the “activity change, negative = cytotoxic” value is -14.4% (inactive).
In the case of `O=C1c2c(O)cc(O)cc2OC(c2ccc(O)c(O)c2)C1O` (centres undefined), the “activity change, negative = cytotoxic” value is -8.57% (inactive).
With `CC[C@]1(O)C[C@H]2CN(CCc3c([nH]c4ccccc34)[C@@](C(=O)OC)(c3cc4c(cc3OC)N(C=O)[C@H]3[C@@](O)(C(=O)OC)[C@H](OC(C)=O)[C@]5(CC)C=CCN6CC[C@]43[C@@H]65)C2)C1`, the Potency is 10.4 nM (active) and 1.04 µM (active).
With `Nc1nc(Cl)nc2c1ncn2[C@H]1C[C@H](O)[C@@H](CO)O1`, the Potency was 2.08 µM (active).

A short description of another test: qHTS of pediatric cancer cell lines to identify multiple opportunities for drug repurposing: Confirmatory screen for SK-N-MC cells (AID 1347111).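 Also: cells exposed to compound for 48 h before the readout; nearly all actives have a fitted effect of over 70% in size.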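 As to activity change, negative = cytotoxic: plate controls were DMSO for no effect and bortezomib for full effect.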 Particulars: SK-N-MC cell viability; series mostly up to 45.9 µM; activity change, negative = cytotoxic: at the top concentration. In outline: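 Metabolically active cells were quantified by ATP-dependent luminescence (CellTiter-Glo, 15 min at room temperature) following 48 h treatment. Cells had been plated at 500-1,000 per well and settled for 5 h beforehand.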
As for `CCCOc1ccc2nc(NC(=O)OC)[nH]c2c1`, the Potency was 1.31 µM (active).
On the same count and under the same terms, the value for `CCc1nc(N)nc(N)c1-c1ccc(Cl)cc1` was 1.31 µM (active).
Take `O=C1c2c(O)cc(O)cc2OC(c2ccc(O)c(O)c2)C1O` (centres undefined): the “activity change, negative = cytotoxic” value is -1.45% (inactive).
`Cc1ccc(Nc2nccc(N(C)c3ccc4c(C)n(C)nc4c3)n2)cc1S(N)(=O)=O`: the Potency is 18.5 µM (active).
Same read-out and setting: the result for `CC[C@]1(O)C[C@H]2CN(CCc3c([nH]c4ccccc34)[C@@](C(=O)OC)(c3cc4c(cc3OC)N(C=O)[C@H]3[C@@](O)(C(=O)OC)[C@H](OC(C)=O)[C@]5(CC)C=CCN6CC[C@]43[C@@H]65)C2)C1` reads 23.3 nM (active) and 104 nM (active); that for `Nc1nc(Cl)nc2c1ncn2[C@H]1C[C@H](O)[C@@H](CO)O1`, 6.57 µM (active).
